This is a sample that favours compounds with a hit; in the whole collection about 22% have one here.
CYP2C19 act – cytochrome P450 2C19 (human) activation. activation factor at 5 µM. recombinant CYP2C19, luciferin-H EGE luminescence; stronger effect = higher value; 0 = fully inhibited enzyme, 1 = untreated enzyme. 96,000 tested, under 10 active;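 active = activation factor of at least 2 at 5 µM in the primary screen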;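 note: 0 = wells with 2.5 mM tranylcypromine and 1 = vehicle-only wells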
Target sequence (P33261 whole entry, looked up): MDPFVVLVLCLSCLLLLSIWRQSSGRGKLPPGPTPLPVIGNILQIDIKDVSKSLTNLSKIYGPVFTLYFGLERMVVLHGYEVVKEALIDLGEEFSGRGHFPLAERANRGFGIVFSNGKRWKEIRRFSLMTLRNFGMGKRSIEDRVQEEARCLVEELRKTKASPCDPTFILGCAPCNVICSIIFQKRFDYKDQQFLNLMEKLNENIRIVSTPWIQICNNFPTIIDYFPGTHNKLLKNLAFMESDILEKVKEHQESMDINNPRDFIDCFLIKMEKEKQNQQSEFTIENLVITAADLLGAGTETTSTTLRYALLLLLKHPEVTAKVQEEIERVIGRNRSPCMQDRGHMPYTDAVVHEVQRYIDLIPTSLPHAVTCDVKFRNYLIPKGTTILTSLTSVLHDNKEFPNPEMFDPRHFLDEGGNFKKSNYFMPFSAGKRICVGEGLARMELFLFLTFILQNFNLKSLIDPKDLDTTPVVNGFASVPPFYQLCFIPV
CYP2C9 activ – activators of human CYP2C9; P11712; recombinant CYP2C9, luciferin-H conversion, luminescence; stronger effect = higher value; factor 1 = untreated enzyme, 0 = blocked; activation factor at 5 µM; 96,000 tested, 1.4% active;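 active = activation factor of 2 or more for CYP2C9 at a 5 µM dose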;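 note: 0 = sulfaphenazole-blocked wells and 1 = vehicle-only wells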
CYP2C9 inhib – inhibitors of human CYP2C9 | P11712 | CYP2C9 Supersomes, luciferin-H conversion, luminescence | inhibition, % at 5 µM | 96,000 tested, 20% active | AID 777;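 active = blocking of liver enzyme CYP2C9 beyond about 50% at 5 µM, limit read from the data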
Measles CPE – protection of cells from measles virus. Measles virus-infected cells, CPE protection, absorbance. protection (pct of control), % at 4 µM. 140,000 tested, 1.5% active; in the data active = protection mostly above about 24%, no sharp cut-off; inactive = mostly below about 26%
CYP2C19 inhib – blocks human cytochrome P450 2C19. P33261. CYP2C19 Supersomes, luciferin-H EGE luminescence, 30 min. inhibition, % at 5 µM. 96,000 tested, 21% active. AID 778;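 active = CYP2C19 inhibition above a set limit at 5 µM in the primary screen, cut at about 50% in these data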;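 note: plate controls were negative control wells for no effect and 2.5 mM tranylcypromine positive control for full effect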
* = called active by the depositor; . = no result given.

SMILES	CYP2C19 act	CYP2C9 activ	CYP2C9 inhib	Measles CPE	CYP2C19 inhib
COc1cccc(/C=C/C(=O)OCC(=O)Nc2ccccc2Sc2ccccc2)c1	.	.	.	25.2	.
O=C(Nc1ccccc1N1CCN(C(=O)c2ccc(Cl)cc2)CC1)c1ccc(Br)cc1	0.3	0.2	81.8*	4.0	65.5*
Cc1cc(C(=O)CSc2nc3ccccc3n2C)c(C)n1C	0.7	3.4*	-239.3	2.5	33.1
Cc1nc2ccccc2n1/C(=N/S(=O)(=O)c1ccc(Br)cc1)c1ccccc1	.	.	.	23.9	.
CCN1CCc2nc(NC(=O)C(c3ccccc3)c3ccccc3)sc2C1	0.9	0.9	12.7	7.3	8.5
Cc1cccc(SCc2noc(C(=O)NC(C)C)c2C(=O)O)c1	0.9	0.4	55.2*	5.3	12.8
Cc1ccc(S/C=C\C(=O)c2ccccc2)cc1	0.9	0.9	10.5	21.9	12.4
CCOC(=O)c1sc(NC(=O)CN(CC)CC)c(C(=O)OCC)c1C	0.8	0.2	76.5*	6.7	19.8
CNCc1ccccc1OCC(=O)Nc1ccccc1OC	0.4	1.4	-36.0	9.8	64.0*
COc1cc(OC)c(OC)cc1/C=N/NC(=O)c1ccc(=O)n(C)c1	.	.	.	12.3	.
Cc1nc2ccccc2c(=O)n1/N=C/c1ccncc1	0.2	0.7	27.0	4.1	76.4*
COc1ccc(C2C(C#N)=C(N)Oc3cc4c(cc32)OCO4)cc1 (stereo unspecified)	0.1	0.1	86.6*	5.8	87.4*
NNC(=O)CN1C(=O)Nc2ccc(Br)cc2C1c1ccccc1 (stereo unspecified)	.	.	.	9.2	.
CCOc1ccc(C2c3c(oc4cc(C)c(C)cc4c3=O)C(=O)N2CCCN(C)C)cc1OC (stereo unspecified)	0.9	0.4	56.3*	8.6	11.1
CC1=C(C#N)C(c2ccoc2)C(C(=O)OCc2ccccc2)=C(N)S1 (stereo unspecified)	0	0	100.0*	16.8	98.3*
O=[N+]([O-])c1cccnc1N1CCC(c2cc(-c3cccc(C(F)(F)F)c3)n[nH]2)CC1	0.3	0	98.1*	9.1	66.7*
Cc1c(CNC(=O)c2cnn3c2NC(c2ccccc2)CC3C(F)(F)F)cnn1C (stereo unspecified)	1	0.7	29.8	1.8	-2.2
C=CCOC(=O)C1=C(C)OC(N)=C(C#N)C1c1ccoc1 (stereo unspecified)	0.2	0.7	34.0	6.5	82.5*
O=C(Nc1ccn(Cc2ccccc2F)n1)c1ccc(COc2ccc(Br)cc2)cc1	0.9	0.9	9.2	49.3	9.0
O=C(C1CCCN(S(=O)(=O)c2ccc(F)cc2)C1)N(Cc1cccs1)C1CC1 (stereo unspecified)	0.1	0.3	72.7*	49.0*	94.6*
N#CC1=C(N)OC2=C(C(=O)CCC2)C12CCN(C(=O)OCc1ccccc1)CC2	0	0.3	65.8*	3.2	98.6*
CCc1ccccc1-n1c(SCC(=O)N2CCCC2)nnc1-c1ccccn1	0.7	0.7	25.1	5.6	30.9
CN(C)S(=O)(=O)c1ccc(NC(=O)c2cc3ccccc3o2)cc1	0.9	1	3.3	13.0	14.2
COc1ccc(S(=O)(=O)N=C2C=C(C)C(=O)C(C)=C2)cc1	0.3	1.7	-65.6	21.6	66.1*
c1ccc(N2CCCCC2)c(NC2=NCCC2)c1	0.9	0.8	18.0	16.9	5.8
SMILES	CYP2C19 act	CYP2C9 activ	CYP2C9 inhib	Measles CPE	CYP2C19 inhib
COc1cc(NC(=O)C2CCC(CNc3c(N4CCC(C)CC4)c(=O)c3=O)CC2)cc(OC)c1 (stereo unspecified)	0.7	0.5	51.2*	17.8	33.4
COC(=O)CSc1nnc(CSc2nc(C)cc(C)n2)o1	.	.	.	17.3	.
CC(C)C(C(=O)Nc1cccnc1)N1C(=O)c2ccccc2C1=O (stereo unspecified)	0.7	0.4	63.2*	5.7	30.2
S=C(c1ccc(-c2ccc(Cl)cc2Cl)o1)N1CCCCC1	0.4	0.3	72.3*	4.5	62.0*
OC(Cc1nc2ccccc2[nH]1)c1ccccc1Cl (stereo unspecified)	0.5	0.8	15.3	51.3*	49.2
Cc1ccc2nc(C)c(C(=O)N/N=C/c3cccs3)n2c1	.	.	.	7.1	.
Cn1nc(C(=O)NCCN2CCOCC2)c2ccccc2c1=O	1	1	3.1	21.4	4.0
COC(=O)c1c(C)oc2ccc(N(C(=O)c3ccncc3)S(=O)(=O)c3ccccc3)cc12	0.1	0.2	76.9*	7.2	91.2*
CC(C)CCNc1cc(=O)n(C)c(=O)n1C	0.9	1	-1.1	10.7	6.5
COc1ccc(CCN2C(=O)C3C4CC(C5C(C(N)=O)=NOC45)C3C2=O)cc1OC (stereo unspecified)	1.1	1	3.1	15.5	-9.2
COc1ccc(-c2nsc3c(N4CCN(C(=O)c5ccco5)CC4)ncnc23)cc1	0.9	0.7	28.2	5.0	10.5
COc1ccc(C(c2nnnn2Cc2cccs2)N2CCC(C(N)=O)CC2)c(OC)c1 (stereo unspecified)	0.9	0.8	18.5	13.9	12.2
O=C(Cn1nnc(-c2cccc(C(F)(F)F)c2)n1)NC1CCCC1	1	2.5*	-148.9	3.8	1.6
N#Cc1c(/N=C/c2ccco2)oc(-c2ccccc2)c1-c1ccccc1	0.5	0.3	73.4*	7.8	49.2
CCn1c(SCC(=O)c2ccc(O)c(O)c2)nnc1-c1ccccc1	0	0.8	24.0	10.7	98.2*
CCC(=O)N(Cc1cc2ccc(C)cc2n2nnnc12)C1CCCCC1	.	.	.	6.2	.
Cc1ccc(C(=O)NCCSc2snnc2C)cc1	0.7	1	4.4	8.3	28.0
Cc1[nH]n(C(C)(C)C)c(=O)c1Sc1ccc(Cl)cc1	0.5	0.5	53.8*	8.7	54.5*
Cc1cc(Oc2nnnn2-c2ccccc2)ccc1Cl	0.4	0.4	61.2*	6.5	58.2*
CC1CCc2nn(CC(=O)NCc3ccc(F)cc3)cc2C1 (stereo unspecified)	0.1	0.5	46.6	2.1	89.7*
CC(C)NC(=O)CCCOc1ccc(Cl)cc1Cl	0.4	0.8	24.7	10.8	59.3*
CC1(c2ccccc2)CC(C)(C)N(C(=O)C2CCCO2)c2ccccc21 (stereo unspecified)	0.2	0.3	66.2*	2.9	76.7*
O=C(c1ccc(=O)oc1)N1CCN(C(c2ccccc2)c2ccccc2)CC1	0.6	0.6	45.0	4.2	35.4
COc1ccc2c(c1OC)C(=O)OC2Nc1ccccc1S(=O)(=O)C(F)F (stereo unspecified)	1.3	1.1	-10.6	10.9	-26.5
S=C(c1ccc(-c2ccccc2Cl)o1)N1CCOCC1	0.6	1.5	-54.9	8.8	44.3
CCSc1nnc(NC(=O)COc2ccc3ccccc3c2)s1	0.4	0.3	68.1*	17.0	60.3*
CCCn1nc(C(=O)Nc2cc(C(=O)OC)ccc2C)c2ccccc2c1=O	0.7	0.6	37.3	18.0	28.4
CC(C)(C)C1(C)OC(C(N)=O)C(C(N)=O)O1 (stereo unspecified)	1	1	-4.0	2.8	2.7
